An excerpt weighted towards active compounds, which were near 3.1% of everything screened.
PAFAH1B2 inh – inhibitors of human PAFAH1B2; P68402; recombinant PAFAH1B2, FP-rhodamine activity probe, fluorescence polarization; inhibition, % at 3.39 µM; 1.2% of 340,000 active; AID 492953;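 active means inhibition above the mean of all tested compounds plus 3 SD, cut at about 24% in these data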;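 further: 0% = enzyme with DMSO and 100% = wells lacking PAFAH1B2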
Target sequence (P68402 whole entry, looked up): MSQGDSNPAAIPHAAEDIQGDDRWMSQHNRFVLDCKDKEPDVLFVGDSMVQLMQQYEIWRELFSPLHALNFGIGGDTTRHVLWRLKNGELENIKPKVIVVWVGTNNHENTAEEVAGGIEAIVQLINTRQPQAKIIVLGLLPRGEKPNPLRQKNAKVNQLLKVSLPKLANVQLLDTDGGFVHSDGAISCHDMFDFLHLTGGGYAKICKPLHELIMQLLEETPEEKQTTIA
E coli Lon inh – inhibitors of E. coli Lon protease; purified E. coli Lon protease, fluorescence polarization; inhibition, % at 7.94 µM; 0.42% of 360,000 active; P0A9M0; in the data active means inhibition above about 13%, passing the limit was not always enough;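 further: 0% = enzyme with probe and DMSO and 100% = no enzyme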
PAFAH2 inh – inhibitors of human PAFAH2. inhibition, % at 3.39 µM. 0.99% of 340,000 active. recombinant PAFAH2, FP-rhodamine activity probe, fluorescence polarization;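 active means inhibition above the mean over all tested compounds plus 3 SD, cut at about 30% in these data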;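 further: inhibitors block probe labeling of enzyme so polarization drops; 0% = enzyme with DMSO and 100% = wells lacking PAFAH2 protein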
PAFAH1B3 FP inh – blocks human PAF acetylhydrolase 1B catalytic subunit 3; Q15102; recombinant PAFAH1B3, FP-rhodamine probe, fluorescence polarization; inhibition, % at 3.39 µM; 0.28% of 340,000 active;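 active means inhibition above the screen-wide average of all tested compounds plus 3 SD, cut at about 25% in these data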;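 further: 0% = enzyme with DMSO only and 100% = wells lacking PAFAH1B3 protein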
pPAFAH inh – pPAFAH (human) enzyme inhibition; Q13093; recombinant pPAFAH, FP-rhodamine probe fluorescence polarization; inhibition, % at 3.39 µM; 1.5% of 330,000 active;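 active means inhibition above the mean inhibition across the screen plus 3 SD, cut at about 25% in these data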;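 further: inhibitors block binding of the rhodamine activity-based probe so polarization drops; 0% = enzyme with DMSO and 100% = wells lacking pPAFAH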
Target sequence (Q13093 whole entry, looked up): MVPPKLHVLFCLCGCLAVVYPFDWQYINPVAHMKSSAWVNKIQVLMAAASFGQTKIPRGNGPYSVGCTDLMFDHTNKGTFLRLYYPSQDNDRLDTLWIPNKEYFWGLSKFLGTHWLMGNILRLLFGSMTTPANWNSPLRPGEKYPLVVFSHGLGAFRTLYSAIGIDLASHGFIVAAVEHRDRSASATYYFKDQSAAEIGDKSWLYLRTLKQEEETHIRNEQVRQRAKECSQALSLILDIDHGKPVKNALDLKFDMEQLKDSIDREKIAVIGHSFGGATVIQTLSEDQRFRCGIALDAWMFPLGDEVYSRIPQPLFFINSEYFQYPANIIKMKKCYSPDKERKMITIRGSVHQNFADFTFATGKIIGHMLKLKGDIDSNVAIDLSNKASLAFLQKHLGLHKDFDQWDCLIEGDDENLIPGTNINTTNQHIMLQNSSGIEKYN
Rin1-Abl PPI inh – human Rin1-Abl interaction inhibition. TR-FRET Rin1/Abl binding, biochemical. inhibition, % at 7.35 µM. 0.4% of 360,000 active; in the data active means inhibition above about 5%, passing the limit was not always enough
eLon confirm – E. coli Lon inhibition confirmation; shares compounds with E coli Lon inh; purified E. coli Lon, fluorescence polarization; inhibition, % at 7.94 µM; 31% of 1,400 active; in the data active means inhibition above about 16%;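 further: 0% = enzyme with probe and DMSO and 100% = no enzyme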
Starred values were filed as active, the others as inactive; . = no result shown; + = active, no number.

SMILES	PAFAH1B2 inh	E coli Lon inh	PAFAH2 inh	PAFAH1B3 FP inh	pPAFAH inh	Rin1-Abl PPI inh	eLon confirm
COc1ccc(C2=CC(c3ccco3)n3ncnc3N2)cc1 (configuration not stated)	1.4	48.8*	1.1	2.2	.	2.0	69.1*
O=C1CCCc2ccccc2N1Cc1ccc(Cl)cc1Cl	2.0	18.0*	5.4	2.4	-4.6	1.1	-0.6
Cc1cc2cc(CNC(=O)Nc3cccc(Cl)c3)ccc2n1C	1.9	40.2*	9.6	1.7	13.8	-0.6	44.8*
Cc1ccc(C(O)c2ncc(-c3ccc(C(F)(F)F)cc3)[nH]2)cc1F (configuration not stated)	.	-4.7	.	.	.	2.6	.
NS(=O)(=O)c1ccc(CCNC(=O)COc2ccc3c4c(c(=O)oc3c2)CCC4)cc1	-0.2	17.7*	5.6	2.8	0.8	-1.8	-39.8
Fc1ccc(CN2CC[C@H]3C=CCc4cccc(c43)C2)cc1	2.2	30.2*	0.3	11.4	-2.5	-2.3	-9.0
O=C(NCc1cccs1)c1ccc(S(=O)(=O)N2CCCCC2)cc1	4.3	1.5	-5.1	4.7	3.3	0.7	.
COc1ccc(NC(=O)c2cc(C3CCCCN3S(=O)(=O)c3c(C)noc3C)on2)c(C)c1 (configuration not stated)	.	-3.3	.	.	.	1.7	.
Cc1csc(=O)n1CC(=O)OCC(=O)Nc1cc(Cl)ccc1[N+](=O)[O-]	-1.5	-1.9	-2.5	0.7	-3.7	2.7	.
COc1ccc(C(=O)CSc2ncn[nH]2)cc1OC	-6.2	21.3*	4.3	1.1	-4.4	-2.9	-10.5
O=C(CSc1ccc2c(c1)OCCO2)N1CCN(c2ccccc2O)CC1	3.8	20.2*	4.7	4.7	.	0.8	-3.5
S=c1[nH]nc(-c2ccc3ccccc3n2)n1-c1ccc2ncccc2c1	5.1	20.4*	16.8	7.3	14.7	0.9	9.2
OCc1ccccc1-c1cccc2nccn12	.	69.6*	.	.	.	-0.6	4.9
O=[N+]([O-])c1ccc(-c2ccc(/C=N/c3c(-c4ccco4)nc4ccccn34)o2)cc1	-0.1	79.8*	11.1	6.4	19.2	-5.7	17.7*
COc1ccc(C)cc1NC(=O)C1CC1c1ccccc1 (configuration not stated)	2.4	9.5	1.7	10.2	6.9	-2.3	.
COC(=O)c1cc(CNC(=O)c2ccc(S(=O)(=O)N(C)c3ccccc3)cc2)ccc1OC	0.1	-2.5	-3.6	4.9	3.3	-1.3	.
O=C1C(Cl)=C(N2CCN(Cc3ccccc3)CC2)C(=O)N1Cc1ccccc1	4.3	36.3*	4.5	1.4	-2.6	1.5	0.1
CCC1NC(=O)c2cccnc2-n2c1nc1ccc(F)cc1c2=O (configuration not stated)	.	-11.5	.	.	.	-1.4	.
COC(=O)Nc1ccc(S(=O)(=O)Nc2ncccn2)cc1	3.4	26.9*	10.3	2.4	5.1	0.5	-77.8
C[C@@H]1CN([C@H](C)CO)C(=O)CCCn2cc(nn2)CO[C@H]1CN(C)C(=O)Nc1cccc(F)c1	.	-9.0	.	.	.	-0.6	.
Cc1cc(C)c([N+](=O)[O-])cc1-c1ccc(/C=N/c2c(-c3ccco3)nc3ccccn23)o1	5.3	31.0*	17.3	7.9	32.3*	-3.2	-25.5
COc1cc(/C=N/NC(=O)/C(=C\c2ccc([N+](=O)[O-])cc2)NC(=O)c2ccccc2)cc(OC)c1O	1.4	7.6	2.5	17.3	12.9	0.7	.
CCOC(=O)c1c(C)n(-c2ccc(C)cc2)c2ccc(OCC(O)CN3CCN(C)CC3)cc12 (configuration not stated)	-8.5	-5.0	-2.7	3.4	.	5.7	.
COCC1CCN(Cc2c(C(=O)N3CCN(C4CCCCC4)CC3)nc3ccccn23)C1 (configuration not stated)	-1.4	25.8*	-3.9	1.3	-1.6	2.6	-2.9
CC1=C(C(=O)N(C)C)CC(CC(=O)NCC2CCCCC2)C(=O)N1Cc1ccccc1 (configuration not stated)	.	8.1	.	.	.	-2.1	.
SMILES	PAFAH1B2 inh	E coli Lon inh	PAFAH2 inh	PAFAH1B3 FP inh	pPAFAH inh	Rin1-Abl PPI inh	eLon confirm
COC(=O)CCC(=O)OC1(C)C(=O)C=C2C=C(C3CC3)N(C(CO)CO)C=C2C1=O (configuration not stated)	4.4	26.8*	6.5	-1.7	6.5	-0.9	6.8
Cc1ccc(NC(=O)CN(C)C(=O)c2cccnc2Nc2cccc(C(F)(F)F)c2)cc1	6.0	-4.5	-10.7	1.5	1.4	-0.8	.
Cc1ccsc1C1Nc2ccc3ncccc3c2C2=C1C(=O)CC(C)(C)C2 (configuration not stated)	8.2	22.3*	-2.0	-0.8	3.9	-2.9	3.5
CCC(C)C(NC(=O)CCC(=O)OCC(=O)[C@@]1(O)CCC2[C@@H]3CCC4=CC(=O)C=C[C@]4(C)C3[C@@H](O)C[C@@]21C)C(=O)O (some centres not stated)	4.7	-6.2	5.0	4.1	1.7	1.1	.
CCN1CCN(C(=O)Cn2nc(C)c3sc4ccccc4c3c2=O)CC1	0.7	21.0*	7.5	0.4	4.3	2.0	0.9
O=C(O)c1ccc(-n2nnc3ccccc32)c([N+](=O)[O-])c1	0.5	0.4	-13.0	7.2	0.7	3.1	.
O=C(COC(=O)c1cc[n+]([O-])cc1)Nc1cccc(Cl)c1Cl	9.6	16.2*	0.9	4.2	0.5	1.7	-8.9
O=C(CCC1CCCN(C(=O)c2cc(F)ccc2F)C1)N1CCN(c2ccccn2)CC1 (configuration not stated)	.	-3.7	.	.	.	1.7	.
O=C1NC(c2ccncc2)C(C(=O)c2cccs2)C(O)(C(F)(F)F)N1 (configuration not stated)	7.6	-3.1	5.5	7.5	6.0	-1.6	.
Cc1nc2sc3c(c2c(=O)o1)CC(C)(C)OC3	-0.5	-3.6	4.5	2.0	1.1	-2.1	.
Cc1cc2cc(C=C(C#N)C#N)c(Cl)nc2cc1C	1.0	88.8*	-15.2	1.7	9.9	-3.5	38.9*
O=C(CCCN1C(=O)/C(=C/c2ccccc2)SC1=S)Nc1ccccc1O	0.2	-1.2	2.1	6.9	-2.5	0.5	.
COc1[nH]c(/N=C/c2ccccc2)c(C#N)c1C#N	80.8*	149.0*	82.8*	81.8*	6.1	1.1	8.2
COC(=O)c1cc(N2CCN(C)CC2)nc2ccccc12	1.1	96.0*	2.5	7.8	3.5	-9.8	18.9*
O=C(CN1CCN(C(C(=O)Nc2ccc(F)cc2)c2ccccc2)CC1)NC1CC1 (configuration not stated)	1.6	-6.5	9.2	1.5	3.3	-1.4	.
CCOc1cc(C2C(C#N)=C(N)OC(C)=C2C(C)=O)cc(Br)c1O (configuration not stated)	10.3	24.1*	-1.6	-1.0	-0.3	2.0	12.7

Bioassay records deposited in PubChem by The Scripps Research Institute Molecular Screening Center.
